According to PubChem BioAssay (NCATS):
Records with an inconclusive call do not appear. Calls of active or inactive are those of the source. Calls follow the shape of the dose curve; as a rule, active = well fitted inhibition curve with a large enough effect; inconclusive = small, poorly fitted or top-dose-only effect; inactive = flat fitted curve, though single readings scatter.

Key:
Assay in all cases: qHTS profiling for inhibitors of Plasmodium falciparum proliferation (AID 504749); also: nearly all actives have a fitted effect of over 60% in size
Settings in all cases: P. falciparum in erythrocytes, SYBR Green DNA, 72 h; series mostly up to 28.7 µM
AA1029 = system: AA1029
Outline: (§1)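 P. falciparum-infected erythrocytes (0.3% parasitemia, 2.5% hematocrit) incubated with compound 72 h at 37 C, 5% CO2. Parasite DNA detected by SYBR Green after lysis, overnight at room temperature; normalised to 0.29 uM artemisinin and DMSO.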

CP185 = system: CP185
Outline: as §1

CP191 = system: CP191
Outline: as §1

CP194 = system: CP194
Outline: as §1

CP203 = system: CP203
Outline: as §1

CP215 = system: CP215
Outline: as §1

CP217 = system: CP217
Outline: as §1

CP250 = system: CP250
Outline: as §1

CP252 = system: CP252
Outline: as §1

CP260 = system: CP260
Outline: as §1

CP265 = system: CP265
Outline: as §1

CP266 = system: CP266
Outline: as §1

CP268 = system: CP268
Outline: as §1

CP269 = system: CP269
Outline: as §1

CP297 = system: CP297
Outline: as §1

CP305 = system: CP305
Outline: as §1

CP329 = system: CP329
Outline: as §1

JCK = system: JCK
Outline: as §1

SC27B = system: SC27B
Outline: as §1

TAB113 = system: TAB113
Outline: as §1

Measured: Potency

CN(C)CC/C=C1\c2ccccc2COc2ccc(CC(=O)O)cc21
inactive: all assays above

O=C(O)C(O)c1ccccc1 (configuration not stated)
inactive: all assays above

O=C1[C@@H]2C[C@@H]3C[C@H]1C[C@@](O)(C3)C2
inactive: all assays above

C/C=C1/NN(CCCN2CCN(c3cccc(Cl)c3)CC2)C(=O)N1CCOc1ccccc1
not listed: CP191 | CP203 | CP297
inactive: all other assays above

O=C(O)C[CH2][Ge](=[O])[O][Ge](=[O])[CH2]CC(=O)O
inactive: all assays above

CCCSS/C(CCO)=C(/C)N(C=O)Cc1cnc(C)nc1N
inactive: all assays above

NC(=O)c1ncn(C2OC(CO)C(O)C2O)c1N (configuration not stated)
inactive: all assays above

C=CCN1CC(C(=O)N(CCCN(C)C)C(=O)NCC)CC2c3cccc4[nH]cc(c34)CC21 (configuration not stated)
not listed: AA1029 | CP191 | CP203 | CP217 | CP252 | CP260 | SC27B | TAB113
inactive: all other assays above

CCCC(=O)O[C@]1(C(=O)COC(C)=O)CC[C@H]2C3C[C@H](F)C4=CC(=O)C=CC4(C)[C@@]3(F)[C@@H](O)CC21C (some centres not stated)
inactive: all assays above

CNC1C(O)C(OC2C(NC(=O)C(O)CN)CC(N)C(OC3OC(CN)C(O)C(O)C3O)C2O)OCC1(C)O (configuration not stated)
inactive: all assays above

Cc1cnc(C(=O)O)cn1
inactive: all assays above

CC(=O)OCC(=O)[C@@]1(O)CCC2C3C[C@H](C)C4=CC(=O)C=CC4(C)C3C(O)CC21C (some centres not stated)
inactive: all assays above

Nc1nc(/C(=C/CC(=O)O)C(=O)NC2C(=O)N3C(C(=O)O)=CCSC23)cs1 (configuration not stated)
not listed: CP203
inactive: all other assays above

CC[C@@H]1/C=C(\C)C[C@H](C)C[C@H](OC)[C@H]2O[C@@](O)(C(=O)C(=O)N3CCCC[C@H]3C(=O)O[C@H](/C(C)=C/[C@@H]3CC[C@H](Cl)[C@H](OC)C3)[C@H](C)[C@@H](O)CC1=O)[C@H](C)C[C@@H]2OC
inactive: all assays above

CO/N=C(/C(=O)N[C@@H]1C(=O)N2C(C(=O)O)=C(CSc3cnns3)CS[C@H]12)c1csc(N)n1
not listed: CP266
inactive: all other assays above

CCN(CC)C(=O)[C@@]1(c2ccccc2)C[C@@H]1CN
inactive: all assays above

CCCCCCCCCCCCCCCC(=O)OC[C@H](O)[C@H]1OC[C@@H](O)[C@@H]1O
inactive: all assays above
